Assay results published in PubChem BioAssay (NCATS).
Results filed as inconclusive are left out. Entries that show only a call come without a potency. A number with no mark means an inactive call. Active and inactive are the calls of the source. Calls follow the shape of the dose curve; as a rule, active = well fitted cell-killing curve with a large enough effect; inconclusive = small, poorly fitted or top-dose-only effect, or effect the other way; inactive = flat fitted curve, though single readings scatter.

What was measured:
Assay in all cases: Primary qHTS to identify gynecologic anti-cancer compounds using libraries of approved drugs and bioactive compounds (AID 1345084); also: nearly all actives have a fitted effect of over 55% in size
Conditions in all cases: Gynecologic cancer cell panel viability, ATPlite luminescence, 48 h; series mostly up to 57.5 µM
[1] = tested on: PA-1
Outline: (§1)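 In this quantitative HTS, cell killing is estimated from loss of ATP-dependent luciferase light. Cells see five compound concentrations over a 48 h exposure.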

[2] = tested on: SKOV3
Outline: as §1

[3] = tested on: Tov112D
Outline: as §1

[4] = tested on: Tov-21-G
Outline: as §1
Potency is read from the fitted curve at half-maximal effect.

Row | Compound | Potency [1] | Potency [2] | Potency [3] | Potency [4]
1 | COc1ccc(S(=O)(=O)N2CCC[C@H]2C(=O)Nc2cc(C)cc(C)c2)cc1 | inactive | inactive | inactive | 
2 | C=C[C@@]1(C)C=C2C(=O)C(O)=C3[C@](C)(C(=O)O)CC[C@@H]4C[C@]34[C@]2(O)C(=O)C1 | 11.2 µM (active) |  |  | 11.2 µM (active)
3 | O=c1ccc2ccc(OCCCCN3CCN(c4cccc5sccc45)CC3)cc2[nH]1 | inactive |  | inactive | inactive
4 | C=C(C)C(=O)O[C@H]1C[C@@](C)(O)C2(O)CCC(C)(/C=C3/OC(=O)C(COC)=C31)O2 (stereo not given in full) | 10 µM (active) |  |  | 10 µM (active)
5 | N#Cc1ccc(COc2ccc(-c3cccc4nc(NC(=O)C5CC5)nn34)cc2)cn1 | inactive |  |  | inactive
6 | COc1cc(N2CCC(O)CC2)ccc1Nc1nc(Nc2ccccc2S(=O)(=O)C(C)C)c2[nH]cnc2n1 | inactive | inactive | inactive | 
7 | CCOC(=O)N1CCC(CN(Cc2ccc(Cl)cc2)Cc2ccc([N+](=O)[O-])s2)C1 (stereo not given) | inactive |  |  | inactive
8 | CCC(C)CC(=O)OC1C(=O)C(CO)=CC(O)C1C(C)C (stereo not given) | 31.6 µM (active) |  |  | 25.1 µM (active)
9 | C[C@H]1CO[C@@H]2Cn3cc(C(=O)NCc4ccc(F)cc4F)c(=O)c(O)c3C(=O)N12 | inactive | inactive | inactive | 
10 | Nc1ncnc2c1c(-c1ccc(Oc3ccccc3)cc1)nn2[C@@H]1CCCNC1 | 25.1 µM (active) |  |  | inactive
11 | CCCOc1ccc(CCc2nc3cc(-c4c(C)noc4C)ccc3n2CCN2CCOCC2)cc1 | inactive |  | inactive | inactive
12 | COc1cc(-n2cnc3cc(-c4ccc(Cl)cc4)sc3c2=O)ccc1OCCN1CCCC1 | 22.4 µM (active) |  |  | inactive
13 | Cn1sc(=O)n(Cc2ccccc2)c1=O | inactive | inactive | inactive | 
14 | NC(N)=NC(=O)c1cnn(-c2cccc3ncccc23)c1C1CC1 | inactive |  | inactive | inactive
15 | CCCc1cc(C)[nH]c(=O)c1CNC(=O)c1cc(-c2ccnc(N3CCN(C)CC3)c2)cc2c1cnn2C(C)C | 25.1 µM (active) |  |  | 31.6 µM (active)
16 | O=C(Nc1ccc2[nH]nc(-c3ccncc3)c2c1)[C@@H]1CCN(CC(=O)N2CCN(c3ccc(-c4ncccn4)cc3)CC2)C1 | inactive | inactive | inactive | 
17 | CCN1CCN(Cc2ccc(NC(=O)c3ccc(C)c(Oc4ncnc5[nH]c(C)cc45)c3)cc2C(F)(F)F)CC1 | 31.6 µM (active) |  |  | 11.2 µM (active)
18 | CCCCc1c(-c2ccc(OC)cc2)[nH]c2nccnc12 | inactive |  | inactive | inactive
